Test results reported in PubChem BioAssay (EPA / NIEHS).
Activity calls are given as the source filed them. The calls were made as follows: active = hit-call score of the fitted dose curve at least 0.9, where 1 is the maximum; inactive = score below 0.9.

Experiments:
[1] = read-out: Human Leukocyte Antigen - DR isotype (HLADR), HLA-DRA (gene 3122); assay: BSK_CASM3C_HLADR: BioMAP Diversity Plus: CASM3C Assay for Human Leukocyte Antigen - DR isotype (HLADR) Biomarker Activity (AID 2283043); conditions: primary human coronary artery smooth muscle cells; actives raise or lower the signal;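 also: cell-surface HLA-DR protein level quantified by ELISA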
[2] = read-out: Macrophage colony-stimulating factor (MCSF), CSF1 (gene 1435); assay: BSK_CASM3C_MCSF: BioMAP Diversity Plus: CASM3C Assay for Macrophage colony-stimulating factor (MCSF) Biomarker Activity (AID 2283044); conditions: primary human coronary artery smooth muscle cells; actives raise or lower the signal;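 also: M-CSF protein amount quantified by ELISA after 24 h exposure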
[3] = read-out: Low-density lipoprotein receptor (LDLR), LDLR (gene 3949); assay: BSK_CASM3C_LDLR: BioMAP Diversity Plus: CASM3C Assay for Low-density lipoprotein receptor (LDLR) Biomarker Activity (AID 2283045); conditions: primary human coronary artery smooth muscle cells; actives raise or lower the signal;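 also: LDLR protein level on the cell surface quantified by ELISA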
[4] = read-out: Monocyte Chemoattractant Protein-1 (MCP1), CCL2 (gene 6347); assay: BSK_CASM3C_MCP1: BioMAP Diversity Plus: CASM3C Assay for Monocyte Chemoattractant Protein-1 (MCP1) Biomarker Activity (AID 2283046); conditions: primary human coronary artery smooth muscle cells; actives raise or lower the signal;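 also: MCP-1 level quantified by ELISA 24 h after dosing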
[5] = BSK_CASM3C_Proliferation: Cell Proliferation Assessment in the BioMAP Diversity Plus: CASM3C Assay (AID 2283047); conditions: primary human coronary artery smooth muscle cells;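 also: sulforhodamine B total protein stain as relative cell number at 560 nm; sub-confluent cells exposed 48 h before staining; fitted both ways against DMSO so gain or loss of cell number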
[6] = read-out: Monokine induced gamma interferon (MIG), CXCL9 (gene 4283); assay: BSK_CASM3C_MIG: BioMAP Diversity Plus: CASM3C Assay for Monokine induced gamma interferon (MIG) Biomarker Activity (AID 2283048); conditions: primary human coronary artery smooth muscle cells; actives raise or lower the signal;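 also: MIG protein level measured by ELISA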
[7] = read-out: serum amyloid A (SAA), SAA1 (gene 6288); assay: BSK_CASM3C_SAA: BioMAP Diversity Plus: CASM3C Assay for serum amyloid A (SAA) Biomarker Activity (AID 2283049); conditions: primary human coronary artery smooth muscle cells; actives raise or lower the signal;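 also: SAA protein level quantified by ELISA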
[8] = BSK_CASM3C_SRB: Viability Assessment in the BioMAP Diversity Plus: CASM3C Assay (AID 2283050); conditions: primary human coronary artery smooth muscle cells;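 also: total protein by SRB staining as cytotoxicity measure in parallel cultures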
[9] = read-out: Thrombomodulin, THBD (gene 7056); assay: BSK_CASM3C_Thrombomodulin: BioMAP Diversity Plus: CASM3C Assay for Thrombomodulin Biomarker Activity (AID 2283051); conditions: primary human coronary artery smooth muscle cells; actives raise or lower the signal;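 also: thrombomodulin protein level measured by ELISA 24 h after dosing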
[10] = read-out: Tissue Factor, F3 (gene 2152); assay: BSK_CASM3C_TissueFactor: BioMAP Diversity Plus: CASM3C Assay for Tissue Factor Biomarker Activity (AID 2283052); conditions: primary human coronary artery smooth muscle cells; actives raise or lower the signal;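 also: cell surface tissue factor protein level read by ELISA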
[11] = read-out: Urokinase-type plasminogen activator receptor (uPAR), PLAUR (gene 5329); assay: BSK_CASM3C_uPAR: BioMAP Diversity Plus: CASM3C Assay for Urokinase-type plasminogen activator receptor (uPAR) Biomarker Activity (AID 2283054); conditions: primary human coronary artery smooth muscle cells; actives raise or lower the signal;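 also: cell-surface uPAR protein level quantified by ELISA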
[12] = read-out: Vascular cell adhesion molecule 1 (VCAM1), VCAM1 (gene 7412); assay: BSK_CASM3C_VCAM1: BioMAP Diversity Plus: CASM3C Assay for Vascular cell adhesion molecule 1 (VCAM1) Biomarker Activity (AID 2283055); conditions: primary human coronary artery smooth muscle cells; actives raise or lower the signal;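 also: VCAM-1 protein level quantified by ELISA on the cells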
[13] = read-out: Collagen III, COL3A1 (gene 1281); assay: BSK_hDFCGF_CollagenIII: BioMAP Diversity Plus: hDFCGF Assay for Collagen III Biomarker Activity (AID 2283056); conditions: primary human foreskin fibroblasts; actives raise or lower the signal
Procedure, shortened: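 Response relative to DMSO, fitted in both directions, reflects ELISA-measured collagen III in human primary skin fibroblasts 24 h after compound addition.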

[14] = read-out: Epidermal growth factor receptor (EGFR), EGFR (gene 1956); assay: BSK_hDFCGF_EGFR: BioMAP Diversity Plus: hDFCGF Assay for Epidermal growth factor receptor (EGFR) Biomarker Activity (AID 2283057); conditions: primary human foreskin fibroblasts; actives raise or lower the signal
Procedure, shortened: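 Cell-based multiplexed assay in primary human foreskin fibroblasts. EGFR is read by ELISA 24 h after treatment and compared with DMSO controls.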

[15] = read-out: Interleukin-8 (IL8), CXCL8 (gene 3576); assay: BSK_hDFCGF_IL8: BioMAP Diversity Plus: hDFCGF Assay for Interleukin-8 (IL8) Biomarker Activity (AID 2283058); conditions: primary human foreskin fibroblasts; actives raise or lower the signal
Procedure, shortened: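 Fibroblast monolayers (human foreskin, hDFCGF) received test chemical for 24 h before ELISA detection of IL-8; either increases or decreases relative to DMSO count as activity.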

[16] = read-out: Macrophage colony-stimulating factor (MCSF), CSF1 (gene 1435); assay: BSK_hDFCGF_MCSF: BioMAP Diversity Plus: hDFCGF Assay for Macrophage colony-stimulating factor (MCSF) Biomarker Activity (AID 2283060); conditions: primary human foreskin fibroblasts; actives raise or lower the signal
Procedure, shortened: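 fibroblasts (human foreskin, primary), 24 h post-dose; M-CSF by ELISA; bidirectional fit, DMSO = baseline.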

[17] = BSK_hDFCGF_SRB: Viability Assessment in the BioMAP Diversity Plus: hDFCGF Assay (AID 2283061); conditions: primary human foreskin fibroblasts;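 also: cells exposed to compound for 24 h before the read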
Procedure, shortened: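 SRB-based viability read on primary human skin fibroblasts at 24 h: TCA fixation, 0.1% dye, 560 nm. Gain or loss of signal is fitted against the DMSO negative control.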

[18] = read-out: TIMP metallopeptidase inhibitor 1 (TIMP1), TIMP1 (gene 7076); assay: BSK_hDFCGF_TIMP1: BioMAP Diversity Plus: hDFCGF Assay for TIMP metallopeptidase inhibitor 1 (TIMP1) Biomarker Activity (AID 2283062); conditions: primary human foreskin fibroblasts; actives raise or lower the signal
Procedure, shortened: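 Bidirectional curve fitting against DMSO baseline yielded this endpoint, based on ELISA detection of TIMP-1 in primary human foreskin fibroblasts exposed to compound for 24 h.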

[19] = BSK_hDFCGF_Proliferation: Cell Proliferation Assessment in the BioMAP Diversity Plus: hDFCGF Assay (AID 2283059); conditions: primary human foreskin fibroblasts;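 also: curves fitted for both rise and fall of signal versus DMSO baseline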
Procedure, shortened: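 Sub-confluent human foreskin fibroblast cultures receive test chemical […]. Relative cell number is quantified by sulforhodamine B staining (0.1%, after 10% TCA fixation) at 560 nm, with bidirectional fitting referenced to DMSO.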

Measured: AC50

CCCCCc1ccc(O)cc1
active: [1] 12.8 µM | [2] 14.6 µM | [3] 10.4 µM | [4] 14 µM | [5] 11.6 µM | [6] 15.4 µM | [7] 12.7 µM | [8] 15.9 µM | [9] 34 µM | [10] 12 µM | [11] 14.4 µM | [12] 13.1 µM | [13] 12.5 µM | [14] 29.9 µM | [16] 25.5 µM | [17] 28.9 µM | [18] 20 µM
inactive: [15]

Cc1ccc(C(=O)c2ccccc2)cc1
inactive: [2] | [3] | [4] | [5] | [6] | [7] | [8] | [9] | [10] | [11] | [12] | [14] | [15] | [17]
active: [1] 3.97 µM | [13] 33.8 µM | [16] 29.3 µM | [18] 31.4 µM

Cc1ccc(N=Nc2c(O)ccc3ccccc23)c(C)c1
active: [9] 8.07 µM | [13] 6.8 µM | [16] 10 µM
inactive: [1] | [2] | [3] | [4] | [5] | [6] | [7] | [8] | [10] | [11] | [12] | [14] | [15] | [17] | [18]

C=CC(=O)OCCC(F)(F)C(F)(F)C(F)(F)C(F)(F)C(F)(F)C(F)(F)C(F)(F)C(F)(F)F
inactive: [1] | [2] | [3] | [4] | [5] | [6] | [7] | [8] | [9] | [10] | [11] | [12] | [13] | [14] | [15] | [16] | [17] | [18]

O=C(NCc1ncc(C(F)(F)F)cc1Cl)c1c(Cl)cccc1Cl
inactive: [1] | [2] | [3] | [4] | [5] | [6] | [7] | [8] | [9] | [10] | [11] | [12] | [13] | [14] | [15] | [16] | [17] | [18]

CN(C)CCOC(c1ccccc1)c1ccccc1
inactive: [1] | [3] | [4] | [5] | [6] | [7] | [8] | [9] | [10] | [11] | [12] | [13] | [14] | [15] | [19] | [17] | [18]

Cc1cccc2c1ccc1ccccc12
inactive: [1] | [2] | [3] | [4] | [5] | [6] | [7] | [8] | [9] | [10] | [11] | [12] | [13] | [14] | [15] | [16] | [17] | [18]

CS(=O)(=O)c1ccc([C@@H](CC2CCCC2)C(=O)Nc2cnccn2)cc1Cl
active: [5] 26.9 µM | [11] 26.3 µM
inactive: [1] | [2] | [3] | [4] | [6] | [7] | [8] | [9] | [10] | [12] | [13] | [14] | [15] | [16] | [17] | [18]

CCCCC=O
inactive: [1] | [2] | [3] | [4] | [5] | [6] | [7] | [8] | [9] | [10] | [11] | [12] | [13] | [14] | [15] | [16] | [17] | [18]

O=C(O)CCC(F)(F)C(F)(F)C(F)(F)C(F)(F)C(F)(F)C(F)(F)F
inactive: [1] | [2] | [3] | [4] | [5] | [6] | [7] | [8] | [9] | [10] | [11] | [12] | [13] | [14] | [15] | [16] | [17] | [18]

NC(=NCCCCCCN=C(N)/N=C(\N)Nc1ccc(Cl)cc1)/N=C(\N)Nc1ccc(Cl)cc1
inactive: [15]
active: [1] 6.06 µM | [2] 7.55 µM | [3] 5.55 µM | [5] 4.91 µM | [6] 13.2 µM | [7] 5.67 µM | [8] 4.9 µM | [9] 4.64 µM | [10] 2.1 µM | [11] 4.86 µM | [12] 9.65 µM | [13] 1.18 µM | [19] 1.44 µM | [16] 4.84 µM | [17] 4.77 µM | [18] 6.5 µM

O=C1c2ccc(O)c(O)c2C(=O)c2c(O)ccc(O)c21
active: [5] 0.0041 µM | [11] 0.0224 µM
inactive: [1] | [2] | [3] | [4] | [6] | [7] | [8] | [9] | [10] | [12] | [13] | [14] | [15] | [16] | [17] | [18]

C=CC(=C)CC/C=C(\C)CCC=C(C)C
active: [13] 3.62 µM
inactive: [1] | [2] | [3] | [4] | [5] | [6] | [7] | [8] | [9] | [10] | [11] | [12] | [14] | [15] | [16] | [17] | [18]

Clc1ccc(Nc2nnc(Cc3ccncc3)c3ccccc23)cc1
active: [5] 3.48 µM | [7] 0.507 µM | [10] 8.4 µM
inactive: [1] | [2] | [3] | [4] | [8] | [9] | [11] | [12] | [13] | [15] | [16] | [17] | [18]

CCCCC(CC)C(=O)O (configuration not stated)
inactive: [1] | [2] | [3] | [4] | [5] | [6] | [7] | [8] | [9] | [10] | [11] | [12] | [13] | [14] | [15] | [16] | [17] | [18]

CC(=O)Nc1ccc(O)cc1
inactive: [1] | [2] | [3] | [4] | [5] | [6] | [7] | [8] | [9] | [10] | [11] | [12] | [13] | [14] | [15] | [16] | [17] | [18]

O=C(CCCN1CCC(O)(c2ccc(Cl)cc2)CC1)c1ccc(F)cc1
inactive: [1] | [2] | [4] | [6] | [7] | [8] | [9] | [10] | [11] | [12] | [13] | [14] | [15] | [16] | [17] | [18]
active: [3] 9.2 µM | [5] 20 µM

CC(C)(C)c1ccc(O)c(O)c1
active: [9] 20 µM | [12] 4.99 µM | [13] 34.7 µM | [16] 31.1 µM | [17] 31.8 µM | [18] 31.6 µM
inactive: [1] | [2] | [3] | [4] | [6] | [7] | [8] | [10] | [11] | [14] | [15]

COC1=CC(=O)C[C@@H](C)[C@]12Oc1c(Cl)c(OC)cc(OC)c1C2=O
inactive: [1] | [2] | [3] | [6] | [7] | [8] | [9] | [11] | [12] | [13] | [14] | [15] | [16] | [17] | [18]
active: [4] 4.25 µM | [5] 7.06 µM | [10] 2.12 µM
